Assay outcomes from PubChem.
The list is not random: actives were taken first. Their share in the collection is about 1.9%.
ZTA counter: counter-screen for EBNA-1 inhibitors: inhibitors of Epstein-Barr virus ZTA; inhibition, % at 11 µM; ZTA-DNA binding, fluorescence polarization; AID 2234; P03206; 320,000 compounds, 0.15% hits; in the data active means inhibition above about 33%
p47phox inh: p47phox/p22phox peptide binding inhibitors, primary screen, biochemical, uHTS, NADPH oxidase regulatory subunit; Neutrophil cytosol factor 1 (Homo sapiens), P14598; inhibition, % at 24.7 µM; fluorescence polarization, 2 h; 220,000 compounds, 0.53% hits; AID 1274, 2008;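 active means inhibition above about 30%, limit read from the data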;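 further: 0% = p47phox with labelled peptide and 100% = labelled peptide alone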
NR1D1 modulator: modulators of Rev-erb alpha DNA binding, primary screen, biochemical, FITC-DNA, fluorescence polarization, uHTS. AID 1259318, 2017. 370,000 compounds, 0.79% hits. activity, % at 10 µM. Rev-erbα–FITC-DNA binding, 90 min;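 active means activity above about 14%, limit read from the data; passing the limit was not always enough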;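 further: 0% = DMSO wells with 35 nM protein and 100% = DMSO wells with 750 nM protein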
Target sequence (P20393 whole entry, looked up): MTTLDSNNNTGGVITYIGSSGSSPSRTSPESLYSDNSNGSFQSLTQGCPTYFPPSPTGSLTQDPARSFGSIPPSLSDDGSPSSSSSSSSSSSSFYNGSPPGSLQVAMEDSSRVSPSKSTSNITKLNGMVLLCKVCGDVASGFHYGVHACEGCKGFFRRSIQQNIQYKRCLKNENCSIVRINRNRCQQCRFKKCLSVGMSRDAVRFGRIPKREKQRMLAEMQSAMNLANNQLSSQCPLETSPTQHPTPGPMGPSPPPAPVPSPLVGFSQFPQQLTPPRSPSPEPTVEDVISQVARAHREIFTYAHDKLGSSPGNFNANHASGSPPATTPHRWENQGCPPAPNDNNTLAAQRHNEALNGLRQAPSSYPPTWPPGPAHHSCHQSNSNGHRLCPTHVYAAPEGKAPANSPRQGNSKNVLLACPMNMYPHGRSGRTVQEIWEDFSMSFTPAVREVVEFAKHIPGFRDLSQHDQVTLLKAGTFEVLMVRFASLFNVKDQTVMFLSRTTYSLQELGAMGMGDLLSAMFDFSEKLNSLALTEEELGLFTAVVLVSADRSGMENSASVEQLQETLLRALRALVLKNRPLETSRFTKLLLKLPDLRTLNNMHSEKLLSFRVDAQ
EBNA-1 inh: EBNA-1 DNA-binding inhibitors, primary screen, biochemical, fluorescence polarization; inhibition, % at 14.8 µM; 300,000 compounds, 0.34% hits; in the data active means inhibition above about 28%
PG9 Ab binder: binders of HIV-1 gp120 antibody PG9, primary screen, biochemical, TR-FRET | HIV-1 gp120 / PG9 antibody interaction | TR-FRET gp120-PG9 antibody binding | 360,000 compounds, 0.43% hits | AID 624416, 2012 | inhibition, % at 6.7 µM; in the data active means inhibition above about 8.5%
aDG glyco up: activators of alpha-DG glycosylation, primary screen, uHTS, Pro5-aDG cells, AlphaScreen; alpha-DG glycosylation AlphaScreen (IIH6); 0% Pro5, 100% B10-LARGE cell signal; activation, % at 10 µM; 360,000 compounds, 0.22% hits;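 active means activation of at least 8% versus controls, or a plate z-score of at least 8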;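 further: Pro5 are CHO cells carrying HIG-tagged alpha-DG that lacks glycosylation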
Rev-erbA confirm: modulators of Rev-erb alpha DNA binding, confirmation, biochemical, FITC-DNA, fluorescence polarization, single point; shares compounds with NR1D1 modulator; 90 min; activation, % at 25 µM; 3,000 compounds, 61% hits;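 active means activation at or above a set limit, or at least 3 SD above the negative control mean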;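 further: 0% = 35 nM protein with DMSO and 100% = 750 nM protein high control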
RORg counter: modulation of RORgamma DNA binding, dose response, counter-screen for Rev-erb alpha modulator project, biochemical, fluorescence polarization, FITC-DNA; shares compounds with NR1D1 modulator; purified RORgamma protein-FITC-DNA binding; IC50, µM; 910 compounds, 8% hits; AID 1259320, 2017;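 active means Compounds whose fitted half-maximal concentration for disrupting protein-DNA binding is below 10 micromolar; the record names Rev-erb in its text, so the target is in doubt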
* marks the source's active call; other numbers are inactive results; i = inactive; / = no result shown.

SMILES	ZTA counter	p47phox inh	NR1D1 modulator	EBNA-1 inh	PG9 Ab binder	aDG glyco up	Rev-erbA confirm	others
COc1ccc(C(=O)NCC(=O)Nc2ccc(F)cc2)cc1OC	4.3	-1.6	-0.2	3.4	-0.6	-0.1	/
Cc1nn(-c2ccc(Cl)c(Cl)c2)c(=O)c2ccccc12	2.4	-12.2	48.2*	0.5	-1.4	0.1	41.1*	RORg counter=>40
COc1cc(C#Cc2c(-c3cncn3C)n(C)c3ccc(-c4ccc5cc[nH]c5c4)cc23)cc(OC)c1	/	/	-0.8	/	-1.7	4.5	/
COC(=O)c1ccc(Cn2ccc3ccc(-c4ccc5ccn(Cc6ccc(OC)cc6)c5c4)cc32)cc1	/	/	4.8	/	/	/	/
COc1cccc(NC(=O)CSc2nnc3ccc(-c4ccccn4)nn23)c1	/	/	35.3*	/	0.3	-0.2	-3.0
COc1ccc(-n2c(SCC(=O)Nc3ccc(S(=O)(=O)Nc4nccs4)cc3)nnc2-c2ccccc2)cc1	/	/	-6.8	/	/	/	/
Clc1ccccc1Sc1cnc2ccccc2n1	8.5	-11.1	10.8	-17.5	5.4	-0.1	/
O=C(/C=C1\OCc2ccccc21)c1ccccc1	/	/	13.4*	/	0.8	0.0	-3.7
N#Cc1ccc(Cn2ccc3ccc(-c4ccc5ccn(C(=O)C6CCCCC6)c5c4)cc32)cc1	/	/	36.1*	/	/	/	18.3*
CCC(Oc1ccccc1)C(=O)Nc1cc(C(F)(F)F)ccc1N1CCOCC1 (stereo not given)	-1.9	/	16.2*	-14.4	-0.4	1.0	12.4
Cc1ccc(OCC(=O)NNC(=O)CSc2ncnc3sc(C)c(C)c23)cc1	7.5	-0.2	51.5*	-11.2	-2.6	-0.1	16.1
N#Cc1ccc(Cn2ccc3ccc(-c4ccc5ccn(C(=O)C6CCC6)c5c4)cc32)cc1	/	/	16.4	/	/	/	/
CCCCOC(=O)CSc1nc(N)c(C#N)c(-c2ccc(OC)cc2)c1C#N	-11.1	-40.1	52.6*	1.3	-1.1	-0.2	27.8*
CCOC(=O)N1CCC(NC(=O)c2ccc3c(c2)sc2nc(-c4cccc(OC)c4)cn23)CC1	/	13.3	/	/	/	/	/
COc1ccc(Cl)cc1C(=O)Nc1nc2ccc(S(C)(=O)=O)cc2s1	-1.9	-28.3	/	18.2	/	/	/
Cc1ccc2cc(CCNC(=O)C(=O)c3c[nH]c4ccccc34)c(=O)[nH]c2c1	-11.0	-26.0	39.8*	-4.9	-0.9	-0.2	19.0*
CC1(C)CC2CC(C)(CN2C(=O)c2cc(-c3ccccc3)on2)C1 (stereo not given)	-3.9	/	28.9*	-7.4	-0.7	0.0	-3.3
NS(=O)(=O)c1ccc(CCNC(=O)c2ccc(Cn3c(=O)[nH]c4ccccc4c3=O)cc2)cc1	-3.6	-2.3	19.3*	-18.3	8.4	-0.2	1.1
O=C(CSc1nnc(-c2ccccc2NC(=O)c2ccccc2)o1)OC1CCCCC1	-0.5	/	108.4*	2.1	-1.6	-0.3	16.7
CCOc1cc(/C=C2/C(=N)N3C=CSC3=NC2=O)ccc1OCCCOc1ccccc1C	-8.0	-23.8	18.4*	0.5	-1.0	0.3	4.7
Cc1cc2cc3c(cc2nc1SCc1ccccn1)OCCO3	-7.4	8.8	44.0*	-3.9	-2.9	-0.1	17.2*
Cc1cc2c(=O)oc(-c3ccc(Br)cc3)nc2s1	10.7	-6.5	31.0*	2.4	0.3	-0.1	7.1
Cc1ccccc1NC(=O)c1cccc2c1-c1ccccc1C2=O	/	/	2.9	/	/	/	/
CCc1ccc2c(c1)NC(=O)C2(C)Cc1ccccc1C#N (stereo not given)	/	/	2.2	/	0.7	0.2	/
CC(=O)c1cc2c(cc1NC(=O)c1ccc(C)cc1)OCCO2	24.9	/	27.6*	5.1	7.9	0.0	3.1
SMILES	ZTA counter	p47phox inh	NR1D1 modulator	EBNA-1 inh	PG9 Ab binder	aDG glyco up	Rev-erbA confirm	others
COC(=O)[C@]1(C#N)CC(=O)N(Cc2ccc(Cl)cc2)[C@@H]1c1ccccc1	/	/	1.5	/	/	/	/
COc1ccc(N2CC(C(=O)Nc3nc(-c4ccccc4)c(C(C)=O)s3)CC2=O)c(OC)c1 (stereo not given)	-3.8	/	-4.1	-9.4	2.1	0.0	/
C[C@H]1CCCC(=O)N[C@@H](c2ccccc2)[C@@H](C)CCCC(=O)N[C@H]1c1ccccc1	/	/	-3.6	/	/	/	/
O=Nc1ccc(NOC(=O)c2ccccc2Br)cc1	-2.1	2.8	4.6	-7.7	-2.8	0.1	/
c1ccc(Sc2cnc3ccccc3n2)cc1	6.0	-9.7	19.5*	-12.3	3.8	-0.3	21.6*
COc1ccc(Cl)cc1-c1cc(C(=O)Nc2ccc(F)cc2)[nH]n1	/	/	66.6*	/	0.1	-0.2	48.0*	RORg counter=>40
O=C(NC1CCCC1)c1c[nH]c2ccc(F)cc2c1=O	-3.7	6.9	5.8	-3.2	0.7	-0.1	/
CNc1nc2c(-c3ccc(Cl)cc3)nnn2c2ccccc12	2.5	/	18.1*	11.3	2.1	-0.1	16.0
CCOC(=O)c1cc(-c2cc3ccccc3o2)nc2c1c(=O)[nH]c(=O)n2CCOC	-6.4	-10.8	27.2*	-8.9	-0.2	0.0	8.8
O=C(Cn1nc(-c2ccc3c(c2)OCCO3)ccc1=O)Nc1ccc(N2CCOCC2)cc1	7.9	-4.7	/	-0.2	/	/	/
COc1ccc2c(c1)CN1CN(Cc3ccccc3)S(=O)(=O)CC21 (stereo not given)	/	/	7.2	/	/	/	/
CCCc1cc(=O)oc2cc(C)cc(OCC(=O)Nc3ccc(S(N)(=O)=O)cc3)c12	10.1	/	135.2*	11.9	5.1	-0.1	150.8*	RORg counter=i
O=C(CSc1nc(C2CCCCC2)nc2ccccc12)NCc1ccc2c(c1)OCO2	-6.5	5.6	19.6*	-0.2	0.2	0.1	15.9
CCn1c(=O)n(CC(=O)N2CCN(C(C)=O)CC2)c(=O)c2ccccc21	/	/	-1.1	/	/	/	/
O=C(CN1C(=O)CCSc2ccccc21)Nc1ccc(F)cc1F	/	/	-6.6	/	/	/	/
Brc1ccc(Sc2cnc3ccccc3n2)cc1	-1.7	1.6	49.2*	9.4	6.7	0.0	35.2*	RORg counter=>40
CN(C)c1ccc(/C=c2\sc3n(c2=O)CCCN=3)cc1	2.0	-62.7	26.7*	-2.3	-17.9	0.0	16.6
CCc1nnc(NC(=O)CSc2nc(-c3ccc(F)cc3)cc(-c3ccccc3)c2C#N)s1	/	29.1	37.7*	/	-0.2	-0.1	15.7
